Inconclusive results are not listed. Activity calls are given as the source filed them. Calls come from the whole dose curve; as a rule, active = well fitted inhibition curve with a large enough effect; inconclusive = small, poorly fitted or top-dose-only effect, or effect the other way, or another doubt; inactive = no such curve, though single readings can be large or run the other way.
Potency is the fitted concentration of half-maximal effect.

This assay can be described thus: Confirmation Concentration-Response Assay for lipid storage modulators.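 For activity change, negative = inhibition: -100% = full block of lipid deposition by 20 µM Triacsin C.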 Note: nearly all actives have a fitted effect of over 80% in size. To be noted: Drosophila S3 cells, lipid droplet BODIPY/CellTracker ratio, 18-24 h; series mostly up to 46.1 µM; activity change, negative = inhibition: at the top concentration. The method, boiled down:
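Cells at 5,000/well received compound as a titration plus oleic acid (added as 400 uM solution) and were incubated 18–24 h at 24 °C. BODIPY 493/503 lipid signal and CellTracker Red cell count were read by 488-nm laser-scanning cytometry. Activity was normalised to 20 uM Triacsin C.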
As to `O=C(Nc1cccc(F)c1)NC1(C(=O)N2CCC(O)CC2)CCCCC1`, the “activity change, negative = inhibition” value is 23.6% (inactive). Still for that read-out and setting: then `CCNC(=O)NC1(C(=O)N2CCC(Cc3ccccc3)CC2)CCCCC1`, with -11.1% (inactive). Regarding `CN(C1=C(N2CCOCC2)C(=O)c2ccccc2C1=O)c1ccccc1`, the Potency is 6280 nM (active). Consider `CCCOc1ccc(Cc2c(Cl)nc(SC)nc2NC)cc1`, for which the Potency is 14100 nM (active). As to `COc1ccc(CCNC(=O)CCCOc2cccc(C)c2C)cc1OC`, the “activity change, negative = inhibition” value is -9.33% (inactive). Regarding `COCCN(C(=O)c1ccccc1F)c1nnc(-c2ccc(OC)cc2)s1`, the Potency was 25000 nM (active). On the same count and under the same terms, the value for `c1ccc2c(c1)OCC(CNc1ncnc3sccc13)O2` (configuration not stated) was 996 nM (active). On the same count and under the same terms, the value for `C1=C(CCNc2ncnc3c2[nH]c2ccccc23)CCCC1` was 996 nM (active). For the compound `CCOc1ccc(CCNC(=O)COC(=O)CSc2ccccc2C)cc1OCC`, the “activity change, negative = inhibition” value was 22.7% (inactive). Regarding `CC(C)OC(=O)c1cc2c(ccn2C)n1CC(=O)N(Cc1ccccc1)c1ccccc1`, the Potency is 1770 nM (active). Consider `CCCc1ccc(-c2csc(NC(=O)Cc3cccs3)n2)cc1`, for which the Potency is 1580 nM (active).

Take `CCN(CC)S(=O)(=O)c1cc(NC(=O)CNc2cccc(S(=O)(=O)N3CCOCC3)c2)ccc1C`: the Potency is 2810 nM (active). On the same count and under the same terms, the value for `CCOc1ccc(CCNC(=O)COC(=O)/C=C/c2ccc(C)o2)cc1OCC` was 499 nM (active). As for `O=C(CCc1ccccn1)NC1CCCc2c1cnn2-c1ccc(F)cc1F` (configuration not stated), the “activity change, negative = inhibition” value was -20.8% (inactive). With `Cc1cc(Nc2ccccc2)nc(NCc2ccccc2)n1`, the Potency is 11200 nM (active).

Turning to `Cc1cc(C(=O)NC2CCCc3c2cnn3-c2ccccc2F)nc(C)n1` (configuration not stated), the Potency was 1410 nM (active). Take `CCOc1ccc(CCNC(=O)CN2C(=O)NC3(CCCCC3C)C2=O)cc1OCC` (configuration not stated): the “activity change, negative = inhibition” value is -25.3% (inactive).

These data come from PubChem BioAssay AID1569 (National Center for Advancing Translational Sciences (NCATS), 2009).
